# Data published in PubChem BioAssay (NCATS).
# Values joined by “and” are separate entries in the source; they are usually repeats but may differ in a detail not shown here. Equal entries are not always repeated. Results filed as inconclusive are left out. More than one record can exist for a structure, and the calls need not agree. Unmarked numbers belong to inactive results. Active and inactive are the calls of the source. Calls come from the whole dose curve; as a rule, active = well fitted inhibition curve with a large enough effect; inconclusive = small, poorly fitted or top-dose-only effect; inactive = flat fitted curve, though single readings scatter. Peptide text beside a SMILES is read from it.
# Test: Drug repurposing screens with cells derived from glioblastoma tumor samples (AID 1345199); note: nearly all actives have a fitted effect of over 40% in size
# Conditions: GBM patient neurospheres viability, ATP luminescence, 48 h
# Method: CD133+ cells were isolated from GBM patient biopsies and cultured as neurospheres. Neurospheres from four patients were used to screen the NCATS pharmaceutical collection (NPC) library of approved drugs and bioactive compounds. […] The neurospheres were incubated with drugs for 48 hours in 1536-well format, then assayed with an ATP content cell viability assay. […] These hits were cherry picked to confirm activity in the four original GBM lines screened plus three other slower growing GMB lines (unable to yield enough cells for a full primary screen). Variable activities of the confirmed primary hits in the different GBM patient lines were observed. The patient line 206 responded to the greatest number of compounds and line 923 responded to the least amount of active compounds.
# [1] = at 20 µM (top of the series), tumour line C
# [2] = at 21.2 µM (top of the series), tumour line B
# [3] = at 45.9 µM (top of the series), tumour line B
# [4] = at 45.9 µM (top of the series), tumour line D
# [5] = at 46.1 µM (top of the series), tumour line C
# [6] = at 46 µM (top of the series), tumour line A
# % is set by controls: 0 for no effect and ±100 for the full control effect; potency is the fitted concentration of half-maximal effect.
compound,measurement,setting,value
O=C(c1ccccc1)c1ccc2n1CCC2C(=O)O (configuration not stated),"activity, negative = cell killing",[1],0.506%
same,"activity, negative = cell killing",[2],-13.1%
same,"activity, negative = cell killing","at 21.2 µM (top of the series), tumour line D",-2.23%
same,"activity, negative = cell killing","at 21.3 µM (top of the series), tumour line A",-11%
same,"activity, negative = cell killing",[3],-9.76%
same,"activity, negative = cell killing",[4],-4.33%
same,"activity, negative = cell killing",[5],-1.4%
Cc1nccn1CC1CCc2c(c3ccccc3n2C)C1=O (configuration not stated),"activity, negative = cell killing",[1],-25.3%
same,"activity, negative = cell killing",[2],-23.2%
same,"activity, negative = cell killing",[3],-6.55%
same,"activity, negative = cell killing",[4],-25.8%
same,"activity, negative = cell killing",[5],-22.8%
same,Potency,tumour line A,11.2 µM (active)
Oc1ccc(OCc2ccccc2)cc1,"activity, negative = cell killing",[1],4.55%
same,"activity, negative = cell killing",[2],-21.3%
CCC1=C(C)CN(C(=O)NCCc2ccc(S(=O)(=O)NC(=O)NC3CCC(C)CC3)cc2)C1=O (configuration not stated),"activity, negative = cell killing",[3],4.42%
same,"activity, negative = cell killing",[4],-28.4%
same,"activity, negative = cell killing",[5],-8.33%
Cc1ccc(C)c(OCCCC(C)(C)C(=O)O)c1,"activity, negative = cell killing",[3],-12.7%
same,"activity, negative = cell killing",[4],-0.928%
same,"activity, negative = cell killing",[6],-17.6%
same,"activity, negative = cell killing",[5],-8.64%
Cn1c(NCCN(CCO)CCCc2ccc([N+](=O)[O-])cc2)cc(=O)n(C)c1=O,"activity, negative = cell killing",[3],-18.9%
same,"activity, negative = cell killing",[4],-12.5%
same,"activity, negative = cell killing",[5],-1.17%
same,Potency,tumour line A,7.08 µM (active)
NC(=O)Cc1cccc(C(=O)c2ccccc2)c1N,"activity, negative = cell killing",[3],-10.2%
same,"activity, negative = cell killing",[4],-28%
same,"activity, negative = cell killing",[5],-24.8%
CS(=O)(=O)OCCCCOS(C)(=O)=O,"activity, negative = cell killing",[3],-4.65%
same,"activity, negative = cell killing",[4],-5.18%
same,"activity, negative = cell killing",[6],-16.3%
same,"activity, negative = cell killing",[5],-0.778%
COC(=O)[C@H](Cc1ccccc1)NC(=O)[C@@H](N)CC(=O)O (H-Asp-Phe-OMe),"activity, negative = cell killing",[3],-10.7% and -0.538%
same,"activity, negative = cell killing",[4],-6.33% and -21.9%
same,"activity, negative = cell killing",[5],-19.7% and -4.06%
Cc1c(OCC(F)(F)F)ccnc1CS(=O)c1nc2ccccc2[nH]1 (configuration not stated),"activity, negative = cell killing",[3],-26%
same,Potency,tumour line A,10 µM (active)
CC(C)(S)[C@@H](N)C(=O)O,"activity, negative = cell killing",[3],-10.5%
same,"activity, negative = cell killing",[4],-6.11%
same,"activity, negative = cell killing",[6],-3.65%
same,"activity, negative = cell killing",[5],-16.2%
